Where “and” joins values, the source holds several entries; their conditions need not be identical. Identical values can stand only once. Records with an inconclusive call do not appear. Calls of active or inactive are those of the source. Rule for the calls, unless noted: active = hit-call score of the fitted dose curve at least 0.9, where 1 is the maximum; inconclusive = response in the unintended direction; inactive = score below 0.9.
Legend:
[1] = biological target: Nucleoli Translocation, AR (gene 367) (UniProt P10275); assay: UPITT_HCI_U2OS_AR_TIF2_Nucleoli_Antagonist: University of Pittsburgh U2OS Androgen Receptor-Transcriptional Intermediary Factor 2 (AR-TIF2) Antagonism High Content Imaging Assay for Nucleoli Translocation (AID 2283997)
Chain of Nucleoli Translocation, AR (gene 367) (P10275 whole entry, looked up): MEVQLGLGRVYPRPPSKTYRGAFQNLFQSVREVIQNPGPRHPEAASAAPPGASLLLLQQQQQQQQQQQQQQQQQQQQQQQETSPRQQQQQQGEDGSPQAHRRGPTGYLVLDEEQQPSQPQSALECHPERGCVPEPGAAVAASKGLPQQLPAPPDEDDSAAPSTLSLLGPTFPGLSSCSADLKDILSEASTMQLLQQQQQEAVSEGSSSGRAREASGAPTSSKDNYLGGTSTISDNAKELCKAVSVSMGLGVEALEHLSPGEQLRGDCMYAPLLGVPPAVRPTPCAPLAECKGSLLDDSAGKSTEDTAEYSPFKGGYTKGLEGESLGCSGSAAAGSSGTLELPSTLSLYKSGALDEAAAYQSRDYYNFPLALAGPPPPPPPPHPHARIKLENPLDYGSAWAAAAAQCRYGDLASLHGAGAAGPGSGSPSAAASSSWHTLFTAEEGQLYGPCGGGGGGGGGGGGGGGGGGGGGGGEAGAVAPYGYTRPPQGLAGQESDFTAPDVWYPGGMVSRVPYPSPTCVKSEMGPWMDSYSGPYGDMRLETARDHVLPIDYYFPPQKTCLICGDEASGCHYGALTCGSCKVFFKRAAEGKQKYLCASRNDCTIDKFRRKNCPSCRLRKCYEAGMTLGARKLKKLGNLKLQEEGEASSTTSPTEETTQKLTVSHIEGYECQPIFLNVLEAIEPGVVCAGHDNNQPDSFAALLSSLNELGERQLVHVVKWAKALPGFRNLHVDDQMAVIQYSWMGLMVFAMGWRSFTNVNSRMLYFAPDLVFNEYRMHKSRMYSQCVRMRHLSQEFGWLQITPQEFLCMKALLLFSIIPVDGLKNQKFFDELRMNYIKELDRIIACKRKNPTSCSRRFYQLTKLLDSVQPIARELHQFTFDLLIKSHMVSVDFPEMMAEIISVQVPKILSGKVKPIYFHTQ
Method in brief: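 U2OS cells co-expressing red-fluorescent-tagged human AR and green-fluorescent-tagged TIF2, imaged by high-content microscopy for nucleolar red fluorescence. Antagonist mode against DHT; primary screen at 20 uM final (0.2% DMSO).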

[2] = biological target: Ratio of Nucleoli Translocation and Cytoplasm, AR (gene 367) (UniProt P10275); assay: UPITT_HCI_U2OS_AR_TIF2_Nucleoli_Cytoplasm_Ratio_Agonist: University of Pittsburgh U2OS Androgen Receptor-Transcriptional Intermediary Factor 2 (AR-TIF2) Agonism High Content Imaging Assay for Ratio of Nucleoli Translocation and Cytoplasm (AID 2284000);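 note: hits raise the red nucleolar to cytoplasm ratio above vehicle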
Chain of Ratio of Nucleoli Translocation and Cytoplasm, AR (gene 367) (P10275 whole entry, looked up): as above
Method in brief: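 U2OS cells expressing RFP-tagged human AR and GFP-tagged TIF2; high-content imaging ratio of nucleolar to cytoplasmic red fluorescence, fitted as gain of signal vs DMSO. Single point at 20 uM final (0.2% DMSO); concentration-response 0.195-50 uM final (0.5% DMSO).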

[3] = CCTE_Harrill_HTTr_Viability_MCF7: CCTE's 6-hour Cell Viability Assessment for the High-Throughput Transcriptomics (HTTr) Platform, in MCF-7 cells cultured in DMEM + 10% fetal bovine serum, Harrill Lab (AID 2284010; active = hit-call score of the fitted dose curve at least 0.9, where 1 is the maximum; inactive = score below 0.9)
Method in brief: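 Viability measured through PI dye exclusion by high-content imaging at 6 h post-dosing.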

[4] = CCTE_Harrill_HTTr_Apoptosis_MCF7: CCTE's 6-hour Apoptosis Assessment for the High-Throughput Transcriptomics (HTTr) Platform, in MCF-7 cells cultured in DMEM + 10% fetal bovine serum, Harrill Lab (AID 2284011; active = hit-call score of the fitted dose curve at least 0.9, where 1 is the maximum; inactive = score below 0.9)
Method in brief: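 MCF-7 cells in DMEM + 10% FBS exposed 6 h to chemicals over an eight-point dilution series. Caspase-3/7 activation imaged by high-content CellEvent Green staining; fitted bidirectionally versus DMSO.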

[5] = CCTE_Harrill_HTTr_CellCount_MCF7: CCTE's Cell Proliferation Assessment for the High-Throughput Transcriptomics (HTTr) Platform, Harrill Lab (AID 2284012);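 note: count of Hoechst-stained nuclei per well by high-content imaging in MCF-7 cells; cells exposed to compound for six hours; intended direction is loss of nuclei count meaning fewer cells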
Method in brief: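 Nuclei counting (Hoechst, high content imaging) in MCF-7 after a 6 h treatment at eight concentrations. Activity fitted bidirectionally, DMSO as negative control.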

[6] = biological target: Nucleoli Translocation, AR (gene 367) (UniProt P10275); assay: UPITT_HCI_U2OS_AR_TIF2_Nucleoli_Agonist: University of Pittsburgh U2OS Androgen Receptor-Transcriptional Intermediary Factor 2 (AR-TIF2) Agonism High Content Imaging Assay for Nucleoli Translocation (AID 2283998)
Method in brief: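 U2OS cells expressing RFP-tagged human AR and GFP-tagged TIF2; red fluorescence in nucleoli quantified by high-content imaging. Primary screen at 20 uM final (0.2% DMSO); concentration-response 0.195–50 uM (0.5% DMSO), fitted upward versus DMSO.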

[7] = biological target: Ratio of Nucleoli Translocation and Cytoplasm, AR (gene 367) (UniProt P10275); assay: UPITT_HCI_U2OS_AR_TIF2_Nucleoli_Cytoplasm_Ratio_Antagonist: University of Pittsburgh U2OS Androgen Receptor-Transcriptional Intermediary Factor 2 (AR-TIF2) Antagonism High Content Imaging Assay for Ratio of Nucleoli Translocation and Cytoplasm (AID 2283999);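 note: antagonists lower the DHT-driven ratio of nucleolar to cytoplasmic red signal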
Method in brief: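 High-content imaging quantifies the red nucleolar:cytoplasmic fluorescence ratio in U2OS cells with AR-RFP and TIF2-GFP. Final concentrations are 20 uM (screen) or 0.195–50 uM (dose response), analysed against DHT as baseline.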

DIO1 (gene 1733) = assay: CCTE_GLTED_hDIO1: CCTE's human Deiodinase 1 (DIO1) Inhibition Assay, Great Lakes Toxicology and Ecology Division (GLTED) Lab (AID 2283987);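 note: isolated human DIO1 enzyme in a cell-free setup rather than cells; enzyme activity read as free iodide liberated from substrate via Sandell-Kolthoff colorimetry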
Method in brief: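 Cell-free human DIO1 enzyme incubated 3 h with test chemical; iodide freed from substrate then measured by Sandell-Kolthoff absorbance. Run in triplicate; loss of signal relative to DMSO taken as inhibition.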

[8] = CCTE_Shafer_MEA_acute_spike_number: CCTE's Neural Acute Assay for Total Number of Spikes, Shafer Lab (AID 2284008; active = hit-call score of the fitted dose curve at least 0.9, where 1 is the maximum; inactive = score below 0.9;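 for AC50: curve fitted for decrease in spike count so AC50 reflects inhibitors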)
Method in brief: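 Rat primary cortical neurons on 48-well MEA plates, DIV 13 or 15, at 37 C. 40 min baseline then 40 min with compound (0.03-40 uM); spikes detected at 8x rms noise, expressed as percent change from baseline.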

[9] = CCTE_Shafer_MEA_acute_firing_rate_mean: CCTE's Neural Acute Assay for Mean Firing Rate, Shafer Lab (AID 2284009; active = hit-call score of the fitted dose curve at least 0.9, where 1 is the maximum; inactive = score below 0.9;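 note: analyzed for loss of signal so actives lower firing rate relative to DMSO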)
Method in brief: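 Rat primary cortical neurons on 48-well MEA plates, dosed at 0.03-40 uM on DIV 13 or 15; 40 min spontaneous activity recorded at 37 C before and after compound. Spike rate per electrode averaged per well, expressed as percent change from baseline.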

[10] = CCTE_Shafer_MEA_acute_burst_number: CCTE's Neural Acute Assay for Single-Electrode Bursts, Shafer Lab (AID 2284013; active = hit-call score of the fitted dose curve at least 0.9, where 1 is the maximum; inactive = score below 0.9)
Method in brief: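 Primary rat cortical neurons on 16-electrode MEA wells, treated on DIV 13 or 15 with compound at 0.03-40 uM. Single-electrode burst count from 40-min recordings at 37 C before and after exposure; percent change from baseline per well, DMSO negative control.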

[11] = CCTE_Shafer_MEA_acute_burst_duration_mean: CCTE's Neural Acute Assay for Mean Burst Duration, Shafer Lab (AID 2284014; active = hit-call score of the fitted dose curve at least 0.9, where 1 is the maximum; inactive = score below 0.9;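 note: hits are decreases in mean burst duration relative to DMSO controls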)
Method in brief: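 Rat primary cortical neurons on 48-well MEA, treated at DIV 13 or 15 with 0.03-40 uM in at least 3 wells. Value is percent change in mean burst duration, comparing 40 min recordings at 37 C before and during exposure.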

[12] = CCTE_Shafer_MEA_acute_per_burst_spike_number_mean: CCTE's Neural Acute Assay for Average Number of Spikes Per Burst, Shafer Lab (AID 2284015; active = hit-call score of the fitted dose curve at least 0.9, where 1 is the maximum; inactive = score below 0.9;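 note: hits are decreases in mean spikes per burst versus baseline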)
Method in brief: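 Percent change in mean spikes per single-electrode burst is compared between a 40 min baseline and a 40 min recording with compound (0.03-40 uM). Cultures were rat cortical neurons on MEA plates at DIV 13 or 15, recorded at 37 C, with DMSO as the negative control.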

[13] = CCTE_Shafer_MEA_acute_interburst_interval_mean: CCTE's Neural Acute Assay for Mean Interburst Interval, Shafer Lab (AID 2284016; active = hit-call score of the fitted dose curve at least 0.9, where 1 is the maximum; inactive = score below 0.9;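 note: percent change of mean interburst interval versus each well's own pre-dose baseline; curves fitted for decrease in interburst interval relative to DMSO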)
Method in brief: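 Percent change in mean single-electrode interburst interval was calculated per well from 40 min recordings before and after compound (0.03-40 uM). Recordings were made at 37 C on rat cortical cultures at DIV 13 or 15, with spikes detected at 8x rms threshold.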

[14] = CCTE_Shafer_MEA_acute_burst_percentage_mean: CCTE's Neural Acute Assay for Percentage of Spikes in a Burst, Shafer Lab (AID 2284017; active = hit-call score of the fitted dose curve at least 0.9, where 1 is the maximum; inactive = score below 0.9;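 for AC50: curve fitted for loss of signal so potency reflects decreased burst percentage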)
Method in brief: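 Well-level mean burst percentage from a 40-min recording after compound (0.03-40 uM) expressed as percent change from a 40-min baseline at 37C. Cultures: primary rat cortical neurons on MEA, dosed on DIV 13 or 15; fitted downward relative to DMSO.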

[15] = CCTE_Simmons_MITO_inhib_resp_rate: CCTE's HepG2 Seahorse XF Respirometric Screening Assay at Inhibited Respiratory State [full ETC block], Simmons Lab (AID 2284006; active = hit-call score of the fitted dose curve at least 0.9, where 1 is the maximum; inactive = score below 0.9); settings: actives raise or lower the signal
Method in brief: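 Inhibited respiration was taken as HepG2 oxygen consumption after rotenone/antimycin A, which followed test-compound and FCCP injections. Chemicals were tested at seven final concentrations from 125 nM to 100 uM. Activity was fitted bidirectionally relative to DMSO.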

With CCCCCCCCCCC the outcome [1] was “inactive”, the outcome [2] was “inactive” and the outcome [3] was “inactive”. For the same compound, the outcome [4] was “inactive” and the outcome [5] was “inactive”.
In the case of Cc1ccc(C)c(C)c1, the outcome [1] is reported as “inactive”, the outcome [6] is reported as “inactive” and the outcome [7] is reported as “inactive”. For the same compound, the outcome [2] was “inactive”, the outcome [3] was “inactive” and the outcome [4] was “inactive”.
For COCCOCCOC, the outcome [1] was “inactive”, the outcome [6] was “inactive” and the outcome [2] was “inactive”. For the same compound, the outcome [3] was “inactive”, the outcome [4] was “inactive” and the outcome [5] was “inactive”.
In the case of Cc1ccc(N(C)C)cc1, the outcome [1] is reported as “inactive”, the outcome [6] is reported as “inactive” and the outcome [7] is reported as “inactive”. The outcome [2] was “inactive”.
For Cc1cc(=O)[nH]c(=S)[nH]1, the AC50 (DIO1 (gene 1733)) was 16.4 µM (active), the outcome [3] was “inactive” and the outcome [4] was “inactive”. For the same compound, the outcome [5] was “inactive”.
In the case of Cc1cccc(C)c1O, the outcome [1] is reported as “inactive”, the outcome [6] is reported as “inactive” and the outcome [7] is reported as “inactive”. For the same compound, the outcome [3] was “inactive”, the outcome [4] was “inactive” and the outcome [5] was “inactive”.
For COc1ccc(C)cc1N, the outcome [1] was “inactive”, the outcome [7] was “inactive” and the outcome [3] was “inactive”. The outcome [4] was “inactive” and the outcome [5] was “inactive”.
For CC(=O)Oc1ccccc1C(=O)O, the outcome [6] was “inactive”, the outcome [2] was “inactive” and the outcome [8] was “inactive”. For the same compound, the outcome [9] was “inactive”, the outcome [3] was “inactive” and the outcome [4] was “inactive”. For the same compound, the outcome [10] was “inactive”, the outcome [11] was “inactive” and the outcome [12] was “inactive”. The outcome [13] was “inactive” and the outcome [14] was “inactive”.
In the case of COc1cc(C=O)ccc1O, the outcome [1] is reported as “inactive”, the outcome [6] is reported as “inactive” and the outcome [7] is reported as “inactive”. The outcome [3] was “inactive”, the outcome [4] was “inactive” and the outcome [5] was “inactive”.
For Cc1cc(NC(=O)C(=O)O)cc(C)c1Oc1ccc(O)c2c1CCC2, the outcome [7] was “inactive”, the outcome [2] was “inactive” and the outcome [3] was “inactive”. The outcome [4] was “inactive”.
With CNC(=O)[C@H]1O[C@@H](n2cnc3c(NCc4cc(Cl)ccc4OCc4cc(C)no4)ncnc32)[C@H](O)[C@@H]1N the outcome [1] was “inactive”, the outcome [6] was “inactive” and the outcome [7] was “inactive”. For the same compound, the outcome [2] was “inactive”, the outcome [3] was “inactive” and the outcome [4] was “inactive”. The outcome [5] was “inactive”.
For Cc1ccc(C)c(O)c1C, the outcome [1] was “inactive”, the outcome [6] was “inactive” and the outcome [7] was “inactive”. For the same compound, the outcome [2] was “inactive”, the outcome [8] was “inactive” and the outcome [9] was “inactive”. For the same compound, the outcome [3] was “inactive”, the outcome [4] was “inactive” and the outcome [5] was “inactive”. For the same compound, the outcome [10] was “inactive”, the outcome [11] was “inactive” and the outcome [12] was “inactive”. The outcome [13] was “inactive” and the AC50 [14] was 32.4 µM (active).
In the case of O=C(O)Cc1ccccc1Nc1c(Cl)cccc1Cl, the outcome [1] is reported as “inactive”, the outcome [6] is reported as “inactive” and the outcome [7] is reported as “inactive”. The outcome [2] was “inactive”, the outcome [3] was “inactive” and the outcome [4] was “inactive”. For the same compound, the outcome [5] was “inactive”.
For COc1ccc(S(=O)(=O)N2C(=O)[C@@](c3ccccc3OC)(N3C[C@H](O)C[C@H]3C(=O)N(C)C)c3cc(Cl)ccc32)c(OC)c1, the outcome [1] was “inactive”, the outcome [6] was “inactive” and the outcome [7] was “inactive”. For the same compound, the outcome [2] was “inactive”, the outcome [15] was “inactive” and the AC50 [8] was 31.8 µM (active). For the same compound, the AC50 [9] was 31.8 µM (active), the outcome [3] was “inactive” and the outcome [4] was “inactive”. For the same compound, the outcome [10] was “inactive”, the outcome [11] was “inactive” and the outcome [12] was “inactive”. The outcome [13] was “inactive” and the outcome [14] was “inactive”.
For Cc1nc(-c2ccc3c(c2)CCN(CCC2CCC(NC(=O)/C=C/c4ccc(F)cc4)CC2)CC3)no1 (stereo not drawn), the outcome [1] was “inactive”, the outcome [6] was “inactive” and the outcome [7] was “inactive”. The outcome [2] was “inactive”, the outcome [3] was “inactive” and the outcome [4] was “inactive”. The outcome [5] was “inactive”.
With CCOc1ccc2c(c1)C(C)=CC(C)(C)N2 the AC50 [1] was 50 µM (active), the outcome [6] was “inactive” and the outcome [7] was “inactive”. For the same compound, the outcome [2] was “inactive”, the outcome [3] was “inactive” and the outcome [4] was “inactive”.
In the case of CCCc1cc(=O)[nH]c(=S)[nH]1, the AC50 (DIO1 (gene 1733)) is reported as 3.82 µM (active) and 5.5 µM (active), the outcome [8] is reported as “inactive” and the outcome [9] is reported as “inactive”. The outcome [3] was “inactive”, the outcome [4] was “inactive” and the outcome [5] was “inactive”. For the same compound, the outcome [10] was “inactive”, the outcome [11] was “inactive” and the outcome [12] was “inactive”. The outcome [13] was “inactive” and the outcome [14] was “inactive”.

From PubChem BioAssay (EPA / NIEHS)
